In assay [1] the target is human Vitamin D Receptor (VDR), VDR (gene 7421) (UniProt P11473). The experiment in a line: ATG_VDR_TRANS: Attagene TRANS-FACTORIAL HepG2 Assay for human Vitamin D Receptor (VDR) (AID 2283022; active means hit-call score of the fitted dose curve at least 0.9, where 1 is the maximum). Summed up: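 Fluorescence of labelled reporter cDNA fragments, resolved by capillary electrophoresis, gives mRNA induction after 24 h treatment of HepG2 cells carrying transfected Gal4-fusion reporter units. Activity is fitted in the positive direction with DMSO as baseline.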

Read-out in assay [2]: Interleukin-8 (IL8), CXCL8 (gene 3576)
The assay can be described thus: BSK_3C_IL8: BioMAP Diversity Plus: 3C Assay for Interleukin-8 (IL8) Biomarker Activity (AID 2283020). The conditions noted are these: primary human endothelial cells (HUVEC); actives raise or lower the signal. Summed up: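 HUVEC, 3C stimulation; 24 h compound exposure; IL-8 read by ELISA; gain or loss of signal fitted relative to DMSO control.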

Read-out in assay [3]: Monokine induced gamma interferon (MIG), CXCL9 (gene 4283)
The assay can be described thus: BSK_3C_MIG: BioMAP Diversity Plus: 3C Assay for Monokine induced gamma interferon (MIG) Biomarker Activity (AID 2283021). The settings on record: primary human endothelial cells (HUVEC); actives raise or lower the signal. Summed up: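 HUVEC, 3C system; 24 h chemical exposure; MIG by ELISA; bidirectional fit vs DMSO baseline.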

Assay [4] is described as follows: BSK_3C_SRB: Viability Assessment in the BioMAP Diversity Plus: 3C Assay (AID 2283023).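 Further: fitted both ways against DMSO so a hit may be signal rise or drop.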 The conditions noted are these: primary human endothelial cells (HUVEC). Summed up: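 Cells were dosed with chemical, cultured 24 h, fixed with 10% TCA, stained with 0.1% SRB and read at 560 nm. Human umbilical vein endothelium was used; DMSO served as negative control and baseline.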

Read-out in assay [5]: Matrix Metallopeptidase 1 (MMP1), MMP1 (gene 4312)
The assay can be described thus: BSK_BE3C_MMP1: BioMAP Diversity Plus: BE3C Assay for Matrix Metallopeptidase 1 (MMP1) Biomarker Activity (AID 2283024). The settings on record: primary human bronchial epithelial cells; actives raise or lower the signal. Summed up: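 ELISA read-out of MMP1 in human lung bronchial epithelial primary cultures, 24 h post-dose; bidirectional curve fit vs DMSO baseline, gain or loss of signal scored.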

Assay [6] can be described thus: BSK_3C_Vis: BioMAP Diversity Plus: 3C Assay for Morphology Visualization (AID 2283025).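 Further: light microscopy image of cell morphology used as background control; cells imaged 24 h after dosing; fitted both ways so gain or loss versus DMSO counts.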 The conditions noted are these: primary human endothelial cells (HUVEC). Summed up:
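HUVEC, 3C system; light microscopy of morphology at 24 h post-dose. Bidirectional fit vs DMSO baseline. Secondary readout, background-control function.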

Read-out in assay [7]: Pselectin, SELP (gene 6403)
The assay can be described thus: BSK_4H_Pselectin: BioMAP Diversity Plus: 4H Assay for Pselectin Biomarker Activity (AID 2283026). The settings on record: primary human endothelial cells (HUVEC); actives raise or lower the signal. Summed up: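 HUVEC, 24 h chemical exposure; P-selectin read by ELISA. Bidirectional curve fit vs DMSO baseline; gain or loss of signal scored.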

Assay [8] is described as follows: BSK_4H_SRB: Viability Assessment in the BioMAP Diversity Plus: 4H Assay (AID 2283027).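 Further: cells exposed to compound for 24 h before staining.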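 On AC50: curves fitted both ways versus DMSO so AC50 may be loss or gain.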 The conditions noted are these: primary human endothelial cells (HUVEC). Summed up:
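Cytotoxicity read-out in primary human endothelial cells: after 24 h compound exposure, cells were TCA-fixed (10%), stained with 0.1% SRB and absorbance taken at 560 nm. Values fitted in both directions relative to DMSO.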

Assay [9] can be described thus: BSK_BE3C_SRB: Viability Assessment in the BioMAP Diversity Plus: BE3C Assay (AID 2283028).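 Further: measured 24 h after chemical dosing.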 The conditions noted are these: primary human bronchial epithelial cells. Summed up: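 Overt cytotoxicity was assessed as total protein in confluent human primary bronchial epithelial cultures 24 h after chemical addition, using 0.1% sulforhodamine B staining read at 560 nm.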

Read-out in assay [10]: Thrombomodulin, THBD (gene 7056)
The assay can be described thus: BSK_3C_Thrombomodulin: BioMAP Diversity Plus: 3C Assay for Thrombomodulin Biomarker Activity (AID 2283029). The settings on record: primary human endothelial cells (HUVEC); actives raise or lower the signal. Summed up:
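HUVEC, 3C conditions; compound 24 h; thrombomodulin by ELISA; bidirectional curve fit vs DMSO baseline; parallel SRB total-protein staining for cytotoxicity.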

Results filed as inconclusive are left out. Active and inactive are the calls of the source. How the source made its calls, unless noted: active means hit-call score of the fitted dose curve at least 0.9, where 1 is the maximum; inactive means score below 0.9.

human Vitamin D Receptor (VDR), VDR (gene 7421), sequence (P11473 whole entry, looked up, the tested form may be a part): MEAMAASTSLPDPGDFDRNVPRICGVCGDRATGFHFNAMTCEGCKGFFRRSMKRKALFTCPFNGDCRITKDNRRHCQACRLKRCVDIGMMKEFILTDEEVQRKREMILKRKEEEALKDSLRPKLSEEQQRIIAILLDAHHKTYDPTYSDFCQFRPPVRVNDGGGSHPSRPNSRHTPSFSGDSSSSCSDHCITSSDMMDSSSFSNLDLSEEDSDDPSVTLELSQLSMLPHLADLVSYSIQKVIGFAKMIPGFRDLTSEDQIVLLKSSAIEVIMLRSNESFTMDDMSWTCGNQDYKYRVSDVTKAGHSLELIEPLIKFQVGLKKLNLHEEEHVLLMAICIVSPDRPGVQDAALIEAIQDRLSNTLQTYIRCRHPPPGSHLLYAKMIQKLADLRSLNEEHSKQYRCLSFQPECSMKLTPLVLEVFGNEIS

On to `CN(C)c1ccc(C=O)cc1`, for which the result in assay [1] was inactive.

For orientation: AC50 means the concentration at which the activity in the assay is half-maximal. As for `C#C[C@]1(O)CC[C@H]2[C@@H]3CCc4cc(O)ccc4[C@H]3CC[C@@]21C`, the half-maximal activity concentration (AC50) is 5.33 µM (active) in assay [2], 6.09 µM (active) in assay [4], 9.8 µM (active) in assay [6] and 3.99 µM (active) in assay [8]. Further, the result in [3], in assay [5], in assay [7], in [9] and in [10] was inactive.

In the case of `C=C(F)C(=O)OC(C(F)(F)F)C(F)(F)F`, the outcome in [2], in assay [3], in assay [4], in [5], in assay [7] and in assay [8] was inactive. The outcome in assay [9] was inactive.

For `CCCC1CCC(=O)CC1`, the call in [1] was inactive.

For the compound `Cc1ccc(C(C)(C)O)cc1`, the compound was classed as inactive in [1].

On to `CC(C)CCCC(C)(C)O`, for which the outcome in [2], in assay [3], in assay [4], in [5], in assay [7] and in assay [8] was inactive. Moreover, in [9], the result was inactive.

`CCCO`: the outcome in [1] was inactive.

Regarding `C=CC(O)CCCCC` (centres undefined), the result in assay [1] was inactive.

`C=CC(C)(CCC=C(C)C)OC(=O)CC` (centres undefined): in assay [1], the outcome was inactive.

The values above are taken from PubChem BioAssay (EPA / NIEHS).
